Data from PubChem BioAssay AID1159580 (chemical genetic matrix, 2015).
The whole screen tested about 5,500 compounds, of which about 2,000 (36%) were called active. About 18% were inconclusive and are not listed. The list shows a part of the results. Values without a mark were called inactive. Rule as the data show it: active = normalized growth mostly below about 0.91 (no sharp cut-off); inconclusive = no clear call, values can overlap the other calls; inactive = mostly above about 0.92.

Test: chemical genetic growth profiling, strain panel (AID 1159580);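 also: tested at 20 µM; growth read once vehicle control cultures reached saturation at 30 °C; 1 = growth at the plate median or of vehicle wells; lower values mean less growth of the strain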
Conditions: S. cerevisiae deletion strains, growth OD

Q: For `O=C(NCCc1ccncc1)c1ccc(Cl)c(Cl)c1`, which normalized growth (locus YAR019C, strain CDC15, active compounds read low) is on record?
A: Its normalized growth is 0.985.

Q: And the normalized growth (locus YBL105C, strain PKC1, active compounds read low)?
A: Its normalized growth is 0.987.

Q: And the normalized growth (locus YBR135W, strain CKS1, active compounds read low)?
A: The normalized growth was 0.988.

Q: And the normalized growth (locus YBR136W, strain MEC1, active compounds read low)?
A: The normalized growth was 0.987.

Q: And the normalized growth (locus YBR160W, strain CDC28, active compounds read low)?
A: Its normalized growth is 0.991.

Q: What about the normalized growth (locus YDL017W, strain CDC7, active compounds read low) of the same compound?
A: Its normalized growth is 0.991.

Q: And the normalized growth (locus YDL028C, strain MPS1, active compounds read low)?
A: The normalized growth was 0.985.

Q: What about the normalized growth (locus YDL101C, strain DUN1, active compounds read low) of the same compound?
A: The normalized growth was 0.98.

Q: What about the normalized growth (locus YDL108W, strain KIN28, active compounds read low) of the same compound?
A: The normalized growth was 0.981.

Q: What about the normalized growth (locus YDL132W, strain cdc53, active compounds read low) of the same compound?
A: Its normalized growth is 0.998.

Q: And the normalized growth (locus YDL214C, strain PRR2, active compounds read low)?
A: The normalized growth was 0.945.

Q: What about the normalized growth (locus YDR052C, strain DBF4, active compounds read low) of the same compound?
A: Its normalized growth is 0.988.

Q: What about the normalized growth (locus YDR054C, strain cdc34, active compounds read low) of the same compound?
A: Its normalized growth is 0.984.

Q: And the normalized growth (locus YDR226W, strain ADK1, active compounds read low)?
A: The normalized growth was 0.985.

Q: What about the normalized growth (locus YDR477W, strain SNF1, active compounds read low) of the same compound?
A: The normalized growth was 1.01.

Q: And the normalized growth (locus YER123W, strain YCK3, active compounds read low)?
A: Its normalized growth is 0.877.

Q: What about the normalized growth (locus YER133W, strain GLC7, active compounds read low) of the same compound?
A: Its normalized growth is 0.969.

Q: What about the normalized growth (locus YFL009W, strain cdc4, active compounds read low) of the same compound?
A: The normalized growth was 0.982.

Q: What about the normalized growth (locus YFL029C, strain CAK1, active compounds read low) of the same compound?
A: Its normalized growth is 0.98.

Q: And the normalized growth (locus YFR003C, strain YPI1, active compounds read low)?
A: Its normalized growth is 0.984.

Q: And the normalized growth (locus YFR019W, strain FAB1, active compounds read low)?
A: The normalized growth was 0.927.

Q: What about the normalized growth (locus YFR028C, strain CDC14, active compounds read low) of the same compound?
A: Its normalized growth is 0.994.

Q: And the normalized growth (locus YGR040W, strain KSS1, active compounds read low)?
A: The normalized growth was 0.992.

Q: And the normalized growth (locus YGR052W, strain FMP48, active compounds read low)?
A: Its normalized growth is 0.985.

Q: What about the normalized growth (locus YGR092W, strain DBF2, active compounds read low) of the same compound?
A: Its normalized growth is 1.

Q: What about the normalized growth (locus YHR030C, strain SLT2, active compounds read low) of the same compound?
A: The normalized growth was 0.911.

Q: What about the normalized growth (locus YHR079C, strain IRE1, active compounds read low) of the same compound?
A: Its normalized growth is 0.938.

Q: What about the normalized growth (locus YHR082C, strain KSP1, active compounds read low) of the same compound?
A: The normalized growth was 1.1.

Q: What about the normalized growth (locus YHR205W, strain SCH9, active compounds read low) of the same compound?
A: Its normalized growth is 0.99.

Q: What about the normalized growth (locus YIL147C, strain SLN1, active compounds read low) of the same compound?
A: Its normalized growth is 0.986.

Q: And the normalized growth (locus YJL095W, strain BCK1, active compounds read low)?
A: Its normalized growth is 0.925.

Q: And the normalized growth (locus YJL128C, strain PBS2, active compounds read low)?
A: The normalized growth was 0.94.

Q: And the normalized growth (locus YJL157C, strain FAR1, active compounds read low)?
A: The normalized growth was 0.96.

Q: And the normalized growth (locus YJR016C, strain ILV3, active compounds read low)?
A: Its normalized growth is 0.995.

Q: And the normalized growth (locus YJR066W, strain TOR1 (second series), active compounds read low)?
A: Its normalized growth is 1.03.

Q: What about the normalized growth (locus YJR066W, strain TOR1, active compounds read low) of the same compound?
A: Its normalized growth is 1.04.

Q: What about the normalized growth (locus YKL048C, strain ELM1, active compounds read low) of the same compound?
A: Its normalized growth is 0.992.

Q: And the normalized growth (locus YKL067W, strain YNK1, active compounds read low)?
A: The normalized growth was 0.947.

Q: What about the normalized growth (locus YKL101W, strain HSL1, active compounds read low) of the same compound?
A: Its normalized growth is 0.941.

Q: And the normalized growth (locus YKL193C, strain SDS22, active compounds read low)?
A: Its normalized growth is 0.992.

Q: What about the normalized growth (locus YKL203C, strain TOR2, active compounds read low) of the same compound?
A: Its normalized growth is 1.01.

Q: And the normalized growth (locus YLR113W, strain HOG1, active compounds read low)?
A: The normalized growth was 0.756 (active).

Q: What about the normalized growth (locus YLR133W, strain CKI1, active compounds read low) of the same compound?
A: Its normalized growth is 0.977.

Q: And the normalized growth (locus YLR403W, strain SFP1, active compounds read low)?
A: Its normalized growth is 0.972.

Q: What about the normalized growth (locus YML070W, strain DAK1, active compounds read low) of the same compound?
A: The normalized growth was 0.941.

Q: What about the normalized growth (locus YMR001C, strain CDC5, active compounds read low) of the same compound?
A: Its normalized growth is 0.989.

Q: What about the normalized growth (locus YMR205C, strain PFK2 (second series), active compounds read low) of the same compound?
A: Its normalized growth is 0.978.

Q: What about the normalized growth (locus YMR277W, strain FCP1, active compounds read low) of the same compound?
A: Its normalized growth is 0.989.

Q: What about the normalized growth (locus YNL006W, strain LST8, active compounds read low) of the same compound?
A: Its normalized growth is 0.976.

Q: What about the normalized growth (locus YNL020C, strain ARK1, active compounds read low) of the same compound?
A: The normalized growth was 0.964.

Q: What about the normalized growth (locus YNL161W, strain CBK1, active compounds read low) of the same compound?
A: Its normalized growth is 0.991.

Q: What about the normalized growth (locus YNL183C, strain NPR1, active compounds read low) of the same compound?
A: Its normalized growth is 1.01.

Q: And the normalized growth (locus YNL207W, strain RIO2, active compounds read low)?
A: The normalized growth was 0.991.

Q: What about the normalized growth (locus YNL222W, strain SSU72, active compounds read low) of the same compound?
A: The normalized growth was 0.992.

Q: And the normalized growth (locus YNL307C, strain MCK1 (second series), active compounds read low)?
A: The normalized growth was 0.961.

Q: And the normalized growth (locus YOL078W, strain AVO1, active compounds read low)?
A: The normalized growth was 0.997.

Q: What about the normalized growth (locus YOL136C, strain PFK27, active compounds read low) of the same compound?
A: The normalized growth was 0.945.

Q: What about the normalized growth (locus YOR061W, strain CKA2, active compounds read low) of the same compound?
A: Its normalized growth is 0.924.

Q: What about the normalized growth (locus YOR119C, strain RIO1, active compounds read low) of the same compound?
A: The normalized growth was 1.03.

Q: What about the normalized growth (locus YOR231W, strain MKK1, active compounds read low) of the same compound?
A: The normalized growth was 0.916.

Q: And the normalized growth (locus YOR329C, strain SCD5, active compounds read low)?
A: The normalized growth was 0.991.

Q: And the normalized growth (locus YPL031C, strain PHO85, active compounds read low)?
A: The normalized growth was 0.976.

Q: What about the normalized growth (locus YPL153C, strain RAD53, active compounds read low) of the same compound?
A: The normalized growth was 0.993.

Q: What about the normalized growth (locus YPL204W, strain HRR25, active compounds read low) of the same compound?
A: The normalized growth was 0.972.

Q: And the normalized growth (locus YPL209C, strain IPL1, active compounds read low)?
A: Its normalized growth is 0.987.

Q: What about the normalized growth (locus YPL256C, strain CLN2, active compounds read low) of the same compound?
A: Its normalized growth is 0.868.

Q: What about the normalized growth (locus YPR025C, strain CCL1, active compounds read low) of the same compound?
A: The normalized growth was 0.992.

Q: And the normalized growth (locus YPR106W, strain ISR1, active compounds read low)?
A: Its normalized growth is 0.983.

Q: And the normalized growth (locus YPR111W, strain DBF20, active compounds read low)?
A: Its normalized growth is 0.961.

Q: And the normalized growth (strain NNK1, active compounds read low)?
A: Its normalized growth is 0.982.

Q: And the normalized growth (strain TSCII, active compounds read low)?
A: Its normalized growth is 0.983.
